Screens: PubChem, National Center for Advancing Translational Sciences (NCATS)
Most compounds without a hit are left out; they make up all but 7.6% or so of the library.
BRCA1 expr act = increases BRCA1 expression | MCF7-BRCA1-FFLuc reporter, luminescence, 48 h; response scale: scaled: vehicle 0%, 10 µM genistein 100% | Potency, µM (titrated, usually from 46.1 µM), hits mostly activators | hit rate 1.1% among 380,000; note: nearly all actives have a fitted effect of over 80% in size
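Compounds are tested at multiple concentrations on MCF7 BRCA1-luciferase reporter cells seeded at 2000 per well; after 48 h, a single luminescence end-point is taken and curves fitted to the normalized data.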
Giardia killer = kills Giardia lamblia; Giardia lamblia trophozoite viability; activity change, % at 7.66 µM, hits read low; hit rate 0.15% among 340,000; AID 540267; in the data active = activity change below about -80%; inconclusive = between about -30% and that limit;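 note: parasites exposed to compound for two days anaerobically before the ATP read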
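Anaerobic 48 hrs incubation at 37 deg C of 100 trophozoites/well with test compounds; ATPLite 1-Step luminescence, 15-30 min RT, reports cellular ATP as viability.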
VP16 counter = Gal4-VP16 reporter inhibition counter-screen | hit rate 3.5% among 310,000 | Drosophila S2 Gal4-VP16 UAS-luciferase, luminescence, 20 h | Potency, µM (doses to about 53.6 µM), most hits filed as inhibitors;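 note: Gal4-VP16 expression switched on by copper sulfate through the metallothionein promoter; nearly all actives have a fitted effect of over 50% in size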
RORg inh = ROR gamma (mouse) transcription inhibition. Drosophila S2 Gal4-RORgamma UAS-luciferase reporter, 20 h. Potency, µM (titrated, usually from 53.6 µM), most hits filed as inhibitors. P51450. hit rate 5.4% among 310,000; note: nearly all actives have a fitted effect of over 60% in size
Target sequence (P51450 whole entry, looked up, the tested form may be a part): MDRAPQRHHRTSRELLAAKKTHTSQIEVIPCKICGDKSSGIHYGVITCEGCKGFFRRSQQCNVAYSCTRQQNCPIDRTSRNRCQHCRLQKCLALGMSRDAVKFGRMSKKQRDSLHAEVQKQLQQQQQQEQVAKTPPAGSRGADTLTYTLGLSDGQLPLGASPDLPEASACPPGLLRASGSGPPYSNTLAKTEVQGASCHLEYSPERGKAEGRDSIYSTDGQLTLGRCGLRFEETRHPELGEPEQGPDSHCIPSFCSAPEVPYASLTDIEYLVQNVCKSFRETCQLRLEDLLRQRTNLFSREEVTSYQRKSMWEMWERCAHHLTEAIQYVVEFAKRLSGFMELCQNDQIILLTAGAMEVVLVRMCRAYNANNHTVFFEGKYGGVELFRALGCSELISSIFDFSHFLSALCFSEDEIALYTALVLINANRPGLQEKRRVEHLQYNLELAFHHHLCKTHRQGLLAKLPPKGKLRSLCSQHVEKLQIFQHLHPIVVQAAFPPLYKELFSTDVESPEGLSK
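Schneider cells (Drosophila), stable Gal4 DBD–ROR gamma + UAS-luc; 1 hr cmpd preincubation; Cu2+ induction 700 uM final; 20 hr ambient; luminescence.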
p53 reactivator = mutant p53 re-activation in reporter cells. H1299 p53-A138V BP100-luciferase reporter, luminescence, 24 h. Potency, µM (series often up to 92.2 µM), actives largely listed as activators. hit rate 0.063% among 320,000. AID 504706; note: nearly all actives have a fitted effect of over 45% in size
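p53-null H1299 cells stably carrying temperature-sensitive p53-A138V and a BP100-luciferase reporter were pinned with compounds (4-point, 1:5 series) and held 24 hrs at 37 deg C. Luminescence was read 10 min after detection reagent.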
ELG1 repair inh = blocks ELG1-dependent DNA repair in HEK293T cells; hit rate 2.3% among 330,000; Potency, µM (doses to about 46.1 µM), actives largely listed as inhibitors; HEK293T ELG1-luciferase reporter, luminescence, 16 h; DNA damage induced by 5-fluorouridine; AID 504467; note: nearly all actives have a fitted effect of over 55% in size
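Cells (2,000 per well) received 5-fluorouridine plus test compound or DMSO and were incubated 16 hr at 37 °C, 5% CO2. Luciferase activity was read by luminescence 30 min after ONE-Glo addition; signal suppression marked inhibition of damage-induced ELG1 function.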
Numbers stand for hits; - = inactive; ? = inconclusive; . = not tested or not shown; [ ] = another dose, or the depositor's remark. Unless noted, calls come from the whole dose curve; as a rule, active = well fitted curve in the direction sought with a large enough effect; inconclusive = small, poorly fitted or top-dose-only effect, or another doubt; inactive = no such curve, though single readings can be large; an effect the other way counts as inactive or inconclusive.

SMILES	BRCA1 expr act	Giardia killer	VP16 counter	RORg inh	p53 reactivator	ELG1 repair inh
CC(=O)C1=C(C)OC(N)=C(C#N)C1c1ccncc1 (configuration not stated)	-	-	18µM	?	?	-
Cn1c(-c2cccs2)nc2ccccc21	7.9µM	-	-	13µM	-	?
COc1ccc(N(CC(=O)Nc2cccc(N(C)S(C)(=O)=O)c2)S(=O)(=O)c2ccc(C)cc2)cc1	-	-	-	-	-	?
Cc1cccc(NC(=O)C(=O)NCc2ccc3c(c2)OCO3)c1C	-	-	-	-	-	?
S=C(NCCc1c[nH]c2ccccc12)NC1CCCC1	-	-	-	-	-	?
CC(=O)NC(=S)Nc1cccc2c(C)cc(C)nc12	-	-	11µM	1.6µM	-	-
O=C1c2cccnc2C(=O)N1c1cccc([N+](=O)[O-])c1	-	-	-	-	-	-
CC1=CC(C)(C)NC(=S)N1c1ccc([N+](=O)[O-])cc1	-	-	.	.	.	.
Nc1cc(=O)[nH]n1C1CCCCC1	-	-	-	-	-	-
COc1cc(NC(=O)Cc2ccccc2)c(C(=O)O)cc1OC	-	-	-	-	-	-
COc1ccc(-c2c(C)nc3c(-c4ccccn4)cnn3c2N)cc1	-	-	10µM	5.01µM	?	?
CCOC(=O)N/N=C/C(Cl)=C/c1ccccc1	?	-	?	?	-	?
CCS(=O)(=O)c1ccc(O)c(NC(=O)/C=C/c2ccccc2)c1	13µM	-	-	?	-	?
COc1cc(C(=O)NC(=S)Nc2ccccc2[N+](=O)[O-])cc(OC)c1OC	-	-	?	5.6µM	-	6.5µM
COc1ccc(C(=O)NC(=S)Nc2cc3oc4ccccc4c3cc2OC)cc1	-	-	-	?	-	-
O=C(NCC1CCN(Cc2ccccc2F)CC1)C1CCCN(c2ncnc3c2nc2n3CCCCC2)C1 (configuration not stated)	-	-	-	-	-	7.3µM
CCC(C)NC(=O)Cc1ccc(NC(=O)N2CCCCc3ccccc32)cc1 (configuration not stated)	-	.	.	.	.	.
Cc1cc(NC(=O)CCCC(=O)O)nc(C)n1	-	-	-	-	-	-
Cc1nc2ccccn2c1C(=O)N/N=C/c1ccc([N+](=O)[O-])cc1	-	-	-	-	-	-
O=C(CSCc1nc2ccccc2[nH]1)N1CCN(c2cccc(Cl)c2)CC1	-	-	?	11µM	-	?
O=C(/C=C/[C@H]1O[C@@H](n2ccc(=O)[nH]c2=O)[C@H](O)[C@@H]1O)NCc1ccccc1	-	.	.	.	.	.
Cc1ccccc1NC(=S)NCCc1c[nH]c2ccccc12	-	-	11µM	7.9µM	-	-
CCCCOC(=O)CSc1n[nH]c(=O)[nH]c1=O	-	-	-	-	-	-
O=C(NC(=S)NCCC1=CCCCC1)c1ccco1	-	-	?	4.5µM	-	?
O=C(c1ccccc1)N(Cc1nc2ccccc2c(=O)[nH]1)C1CCCC1	-	-	-	-	-	-
SMILES	BRCA1 expr act	Giardia killer	VP16 counter	RORg inh	p53 reactivator	ELG1 repair inh
COc1ccc(CCNCc2csc3nc4ccccc4n23)cc1OC	-	-	6.3µM	-	-	-
CCCCc1ccc(NC(=S)N2CCCC(C)C2)cc1 (configuration not stated)	-	-	?	5.01µM	-	?
CSc1cccc(NC(=S)N(CCN(C)C)C(C)c2ccccn2)c1 (configuration not stated)	-	-	?	18µM	-	?
CC1=CC(C)(C)N2C(=O)C3(C(C#N)=C(N)Oc4cc(O)ccc43)c3c(C)c(C)cc1c32 (configuration not stated)	-	-	-	2.8µM	-	-
Oc1ccc(N=Nc2ccc(Br)cc2)c(O)c1	-	-	?	?	?	?
CC1=NN(C(N)=S)C(=O)C1N=Nc1c(C)cc(C)cc1C (configuration not stated)	-	-	1.78µM	0.501µM	-	-
C=CCNC(=O)/C(C#N)=C/c1c(N(Cc2ccccc2)Cc2ccccc2)nc2ccccn2c1=O	-	-	-	-	-	13µM
COc1ccc(OC)c(CNCc2c(C(=O)O)n(Cc3ccccc3)c3cc(OC)ccc23)c1	-	.	.	.	.	.
O=C(N/N=C/c1ccc(-n2ccnc2)cc1)c1cccs1	11µM	-	?	-	-	?
COc1ccc(N(CC(=O)Nc2ccc(OC)c(OC)c2)S(=O)(=O)c2ccccc2)cc1Cl	-	-	-	-	.	?
C=CCn1c(SCc2csc(C)n2)nc2sc3c(c2c1=O)CCCC3	-	-	-	-	-	-
